# Measured values: the supplement of paper PMC10646978
# ± gives the standard deviation.
# Assays:
# Details in all cases: modulator concentration 10 µM
# [1] = tested on: RAW-Dual (murine macrophage reporter line); assay: NF-kB reporter (SEAP) activity fold change vs agonist alone; higher = enhanced NF-kB activity
# Outline: (§1)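 Compound reached 10 μM final in each well by pin transfer, onto RAW-Dual murine macrophage reporter cells seeded at 50 000 per well in 384-well plates. After 1 hour at 37 °C, the cells were stimulated overnight with a PRR agonist. SEAP in the supernatant was read with QUANTI-Blue at 620 nm absorbance for NF-κB, and Lucia luciferase was read with QUANTI-Luc luminescence for IRF. Each signal was turned into fold change against the mean agonist-only control on the same plate, and two replicate plates were averaged with propagated errors.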
# [2] = tested on: RAW-Dual (murine macrophage reporter line); assay: IRF reporter (Lucia luciferase) activity fold change vs agonist alone; higher = enhanced IRF activity
# Outline: as §1
# [3] = tested on: RAW-Dual (murine macrophage reporter line); assay: viability score (confluency relative to resting cells, overnight) (fraction); higher = more viable, active = viable (0.7 or more)
# Outline: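 Confluency was the readout: RAW-Dual macrophages were imaged with IncuCyte after an overnight exposure to compound at 10 μM final. IncuCyte software produced two masks over all imaged wells. The viability score expresses confluency against resting cells, and both masks had to exceed 70% of resting cells for a compound to meet the cutoff.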
# [4] = agonist: CpG ODN 1826 0.5 ug/mL
compound,measurement,setting,value
CCCCCCCCc1ccc(CCC(N)(CO)CO)cc1.Cl,NF-kB reporter,[1]; [4],0.687 ± 0.18
same,NF-kB reporter,[1]; agonist: LPS 0.1 ug/mL,0.685 ± 0.047
same,NF-kB reporter,[1]; agonist: MPLA […],1.55 ± 0.2
same,IRF reporter,[2]; agonist: 3'3'-cGAMP 10 ug/mL,0.172 ± 0.019
same,IRF reporter,[2]; agonist: LPS 0.1 ug/mL,0.673 ± 0.072
same,IRF reporter,[2]; agonist: MPLA […],0.615 ± 0.15
same,viability score,[3],0.513 (inactive)
CN1CCN(CCCN2c3ccccc3Sc3ccc(S(=O)(=O)N(C)C)cc32)CC1 [Prestw-149],NF-kB reporter,[1]; [4],0.413 ± 0.053
same,NF-kB reporter,[1]; agonist: LPS 0.1 ug/mL,0.958 ± 0.052
same,NF-kB reporter,[1]; agonist: MPLA […],1.82 ± 0.044
same,IRF reporter,[2]; agonist: 3'3'-cGAMP 10 ug/mL,0.936 ± 0.051
same,IRF reporter,[2]; agonist: LPS 0.1 ug/mL,0.851 ± 0.078
same,IRF reporter,[2]; agonist: MPLA […],1.55 ± 0.16
same,viability score,[3],0.149 (inactive)
Cc1ccc(OCCCOc2cccc3cccnc23)c(Br)c1,NF-kB reporter,[1]; [4],0.998 ± 0.071
same,NF-kB reporter,[1]; agonist: LPS 0.1 ug/mL,1.01 ± 0.078
same,NF-kB reporter,[1]; agonist: MPLA […],1.01 ± 0.027
same,IRF reporter,[2]; agonist: 3'3'-cGAMP 10 ug/mL,0.829 ± 0.053
same,IRF reporter,[2]; agonist: LPS 0.1 ug/mL,0.935 ± 0.13
same,IRF reporter,[2]; agonist: MPLA […],0.981 ± 0.21
same,viability score,[3],0.998 (active)
COc1ccc(Br)cc1S(=O)(=O)NCc1ccccc1,NF-kB reporter,[1]; [4],1.23 ± 0.3
same,NF-kB reporter,[1]; agonist: LPS 0.1 ug/mL,0.932 ± 0.054
same,NF-kB reporter,[1]; agonist: MPLA […],1.06 ± 0.11
same,IRF reporter,[2]; agonist: 3'3'-cGAMP 10 ug/mL,1.18 ± 0.046
same,IRF reporter,[2]; agonist: LPS 0.1 ug/mL,1.19 ± 0.13
same,IRF reporter,[2]; agonist: MPLA […],1.21 ± 0.16
same,viability score,[3],0.928 (active)
CCOc1ccccc1NC(=O)NCc1sc(-c2ccccc2Cl)nc1C,NF-kB reporter,[1]; [4],0.768 ± 0.19
same,NF-kB reporter,[1]; agonist: LPS 0.1 ug/mL,1.07 ± 0.058
same,NF-kB reporter,[1]; agonist: MPLA […],0.98 ± 0.072
same,IRF reporter,[2]; agonist: 3'3'-cGAMP 10 ug/mL,0.89 ± 0.048
same,IRF reporter,[2]; agonist: LPS 0.1 ug/mL,0.926 ± 0.17
same,IRF reporter,[2]; agonist: MPLA […],0.898 ± 0.11
same,viability score,[3],1 (active)
Nc1ncn(C2O[C@H](CO)[C@@H](O)[C@H]2O)c(=O)n1 (stereo partly specified) [Prestw-866],NF-kB reporter,[1]; [4],2.01 ± 0.35
same,NF-kB reporter,[1]; agonist: LPS 0.1 ug/mL,1.24 ± 0.18
same,NF-kB reporter,[1]; agonist: MPLA […],4.32 ± 0.33
same,IRF reporter,[2]; agonist: 3'3'-cGAMP 10 ug/mL,0.508 ± 0.033
same,IRF reporter,[2]; agonist: LPS 0.1 ug/mL,0.622 ± 0.14
same,IRF reporter,[2]; agonist: MPLA […],0.747 ± 0.1
same,viability score,[3],0.806 (active)
O=C(NC(Cc1cc(=O)[nH]c2ccccc12)C(=O)O)c1ccc(Cl)cc1 (stereo unspecified),NF-kB reporter,[1]; [4],1.4 ± 0.19
same,NF-kB reporter,[1]; agonist: LPS 0.1 ug/mL,1.19 ± 0.21
same,NF-kB reporter,[1]; agonist: MPLA […],0.968 ± 0.055
same,IRF reporter,[2]; agonist: 3'3'-cGAMP 10 ug/mL,0.918 ± 0.03
same,IRF reporter,[2]; agonist: LPS 0.1 ug/mL,1.32 ± 0.16
same,IRF reporter,[2]; agonist: MPLA […],1.09 ± 0.16
same,viability score,[3],0.992 (active)
COc1cc2nc(N3CCN(C(=O)C4CCCO4)CC3)nc(N)c2cc1OC.Cl.O.O (stereo unspecified),NF-kB reporter,[1]; [4],0.675 ± 0.12
same,NF-kB reporter,[1]; agonist: LPS 0.1 ug/mL,0.937 ± 0.069
same,NF-kB reporter,[1]; agonist: MPLA […],0.863 ± 0.052
same,IRF reporter,[2]; agonist: 3'3'-cGAMP 10 ug/mL,0.963 ± 0.029
same,IRF reporter,[2]; agonist: LPS 0.1 ug/mL,1.09 ± 0.094
same,IRF reporter,[2]; agonist: MPLA […],1.16 ± 0.2
same,viability score,[3],0.996 (active)
Nc1ccc(C=Cc2ccccc2)cc1,NF-kB reporter,[1]; [4],0.964 ± 0.097
same,NF-kB reporter,[1]; agonist: LPS 0.1 ug/mL,0.776 ± 0.038
same,NF-kB reporter,[1]; agonist: MPLA […],0.976 ± 0.034
same,IRF reporter,[2]; agonist: 3'3'-cGAMP 10 ug/mL,0.174 ± 0.012
same,IRF reporter,[2]; agonist: LPS 0.1 ug/mL,0.857 ± 0.089
same,IRF reporter,[2]; agonist: MPLA […],0.719 ± 0.056
same,viability score,[3],0.973 (active)
CN1c2ccccc2-c2ccccc2C12C=Cc1cc([N+](=O)[O-])ccc1O2 (stereo unspecified),NF-kB reporter,[1]; [4],0.385 ± 0.021
same,NF-kB reporter,[1]; agonist: LPS 0.1 ug/mL,0.916 ± 0.1
same,NF-kB reporter,[1]; agonist: MPLA […],0.879 ± 0.07
same,IRF reporter,[2]; agonist: 3'3'-cGAMP 10 ug/mL,1.09 ± 0.07
same,IRF reporter,[2]; agonist: LPS 0.1 ug/mL,1.27 ± 0.2
same,IRF reporter,[2]; agonist: MPLA […],1.1 ± 0.12
same,viability score,[3],0.999 (active)
CC(C)(C)NC[C@H](O)COc1nsnc1N1CCOCC1.O=C(O)/C=C\C(=O)O,NF-kB reporter,[1]; [4],1.19 ± 0.2
same,NF-kB reporter,[1]; agonist: LPS 0.1 ug/mL,1.13 ± 0.43
same,NF-kB reporter,[1]; agonist: MPLA […],0.917 ± 0.056
same,IRF reporter,[2]; agonist: 3'3'-cGAMP 10 ug/mL,0.906 ± 0.031
same,IRF reporter,[2]; agonist: LPS 0.1 ug/mL,1.3 ± 0.34
same,IRF reporter,[2]; agonist: MPLA […],1.21 ± 0.14
same,viability score,[3],0.992 (active)
c1cncc(CSc2ccc(-c3ccncc3)nn2)c1,NF-kB reporter,[1]; [4],0.532 ± 0.17
same,NF-kB reporter,[1]; agonist: LPS 0.1 ug/mL,0.711 ± 0.071
same,NF-kB reporter,[1]; agonist: MPLA […],0.919 ± 0.062
same,IRF reporter,[2]; agonist: 3'3'-cGAMP 10 ug/mL,0.53 ± 0.037
same,IRF reporter,[2]; agonist: LPS 0.1 ug/mL,0.647 ± 0.079
same,IRF reporter,[2]; agonist: MPLA […],0.58 ± 0.13
same,viability score,[3],0.892 (active)
CC[C@H](Nc1ncnc2[nH]cnc12)c1nc2cccc(F)c2c(=O)n1-c1ccccc1,NF-kB reporter,[1]; [4],1.18 ± 0.27
same,NF-kB reporter,[1]; agonist: LPS 0.1 ug/mL,0.973 ± 0.11
same,NF-kB reporter,[1]; agonist: MPLA […],1.04 ± 0.067
same,IRF reporter,[2]; agonist: 3'3'-cGAMP 10 ug/mL,0.641 ± 0.023
same,IRF reporter,[2]; agonist: LPS 0.1 ug/mL,0.763 ± 0.073
same,IRF reporter,[2]; agonist: MPLA […],0.997 ± 0.18
same,viability score,[3],0.964 (active)
